Screening data deposited in PubChem BioAssay by National Center for Advancing Translational Sciences (NCATS).
HT1080-NT tox: qHTS for induction of synthetic lethality in tumor cells producing 2HG: qHTS for the HT-1080-NT fibrosarcoma cell line; HT-1080-NT fibrosarcoma viability, CellTiter-Glo ATP luminescence, 48 h; Potency, µM (series often up to 46.1 µM), for inactives: at the top dose activity, negative = less viability, hits mostly cytotoxic; hit rate 1.6% among 360,000; AID 686970, 2013;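 further: NT is the 2HG producing partner of a matched IDH1 knockdown line; 0% = DMSO-treated cells and -100% = media-only wells without cells; nearly all actives have a fitted effect of over 55% in size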
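A 48-hour cytotoxicity screen used HT-1080-NT cells plated 2 hours before compound delivery. ATP-based CellTiter-Glo luminescence measured viability, normalized to DMSO and no-cell controls.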
HT1080 IDH1KD tx: qHTS for induction of synthetic lethality in tumor cells producing 2HG: qHTS for the HT-1080-IDH1KD cell line; Potency, µM (titrated, usually from 46.1 µM), for inactives: top-dose activity, negative = toxicity, usual class: cytotoxic; hit rate 2% among 360,000; HT-1080 IDH1 knockdown viability, ATP luminescence, 48 h;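 further: 0% = DMSO wells and -100% = cell-free medium wells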
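IDH1KD HT-1080 cells, 750/well, RPMI + 5% FBS; compound pinned after 2 h settling; 48 h, 37 °C; CellTiter-Glo luminescence; % activity normalised to DMSO and no-cell wells; curves fitted, classed by r2 and efficacy.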
KB-3-1 cytotox: qHTS assay for MDR1-selective chemotherapeutics: Primary screen using the parental adenocarcinoma cell KB-3-1. KB-3-1 viability, CellTiter-Glo ATP luminescence, 72 h. Potency, µM (series often up to 46.1 µM), hits mostly cytotoxic. hit rate 1.4% among 400,000. AID 1347075, 2019; further: on the % scale 0 is the no-effect control and ±100 the full control effect; nearly all actives have a fitted effect of over 60% in size
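Parental KB-3-1 adenocarcinoma cells in phenol-red-free DMEM with 10% FBS were pin-treated with compounds at several concentrations, incubated 72 h at 37 °C, and viability read by CellTiter-Glo luminescence; concentration-effect curves were fitted after normalization.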
HepG2 tox: qHTS for Inhibitors of TGF-b: Cytotox Counterscreen. hit rate 0.76% among 410,000. AID 588856, 2011. HepG2 CAGA-GFP viability, ATP luminescence, 18 h. Potency, µM (series often up to 46.1 µM), for the others: at the highest dose activity change, negative = cytotoxicity, usual class: cytotoxic
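HepG2 CAGA-GFP cells (1000/well, DMEM with 1% FBS) received compound, then TGF-beta at 500 pg/mL final, and were incubated 18 hours at 37 degrees C. Viability was read by CellTiter-Glo luminescence. Media-only wells were set as complete cell-killing and DMSO as no toxicity.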
TGFb inhibitor: qHTS for Inhibitors of TGF-b; Potency, µM (series often up to 46.1 µM), for inactives: top-dose activity, negative = inhibition, hits mostly inhibitors; HepG2 CAGA-GFP TGF-b/SMAD3 reporter, GFP fluorescence, 18 h; TGF-beta stimulated, 500 pg/mL final; AID 588855, 2011; hit rate 1.2% among 410,000; further: on the % scale 0 is the no-effect control and ±100 the full control effect; nearly all actives have a fitted effect of over 65% in size
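HEPG2 CAGA-GFP cells (1000/well, DMEM with 1% FBS) were pre-incubated 2 h at 37 degrees C, given compound by pin tool, then stimulated with TGF-beta at 500 pg/mL final for 18 h before per-cell GFP fluorescence imaging.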
KB-V1 MDR tox: qHTS assay for MDR1-selective chemotherapeutics: Primary screen using the drug-selected MDR subline cells KB-V1; hit rate 3.4% among 400,000; AID 1347076, 2019; Potency, µM (top dose mostly 46.1 µM), actives largely listed as cytotoxic; KB-V1 MDR cells viability, CellTiter-Glo, 72 h; further: on the % scale 0 is the no-effect control and ±100 the full control effect; nearly all actives have a fitted effect of over 60% in size
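Readout: CellTiter-Glo luminescence, 10 min after addition. Cells: KB-V1 MDR subline, 72 h at 37 degrees C with compound. Analysis: corrected, normalized data fitted to concentration-effect curves.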
* hit, by the source's call; i = inactive; ? = inconclusive; nt = not tested or not shown; [ ] = another dose, or the depositor's remark. Sampled rows, rich in hits. Any-hit rate of the full collection: about 6.6%. The call rests on the fitted dose curve; in most records, active means well fitted curve in the direction sought with a large enough effect; inconclusive means small, poorly fitted or top-dose-only effect, or another doubt; inactive means no such curve, though single readings can be large; an effect the other way counts as inactive or inconclusive. Potency means the concentration at half of the fitted maximal effect.

SMILES	HT1080-NT tox	HT1080 IDH1KD tx	KB-3-1 cytotox	HepG2 tox	TGFb inhibitor	KB-V1 MDR tox
Cc1ccc(C(=O)CSc2nnc(-c3ccco3)n2Cc2ccccc2)cc1	?	?	20.6µM*	-78.1%	0.0%	?
COc1cccc(N2CCN(c3ncnc4onc(-c5ccc(F)cc5)c34)CC2)c1	nt	nt	i	-1.0%	14.7%	i
CC(=O)Nc1ccc(-c2ccnc3c2CC(C)(C(=O)Nc2ccc4c(c2)OCO4)O3)cc1 (stereo not drawn)	?	?	18.4µM*	-0.6%	35.5%	i
O=C(COc1ccc(S(=O)(=O)NC2CCCCC2)cc1)N1CCN(c2cccc(Cl)c2)CC1	-2.9%[9.24 µM]	?	13µM*	-16.8%	?	?
Clc1cccc(-c2nc(NCc3cccnc3)c3ccccc3n2)c1	?	?	i	-36.7%	?	14.6µM*
CC(C)[C@@H]1Cc2[nH]c(=S)[nH]c(=O)c2[C@H](C)O1	18.2%	7.6%	8.2µM*	nt	nt	5.8µM*
c1ccc(CNCCCn2cnc3c(OCc4ccccc4)ncnc32)cc1	-1.6%	-11.3%	i	-8.0%	17.4%	i
CCOc1ccc(S(=O)(=O)c2cn(C)c3ccccc3c2=O)cc1	nt	nt	i	-14.2%	0.8%	i
Cc1ccc2cc(COC(=O)C3CCCO3)c(=O)[nH]c2c1 (stereo not drawn)	4.5%	13.9%	?	2.5%	-1.8%	11.6µM*
O=C1NN=C(c2ccc(Cl)cc2)CC1c1cccc(Br)c1 (stereo not drawn)	?	?	i	-14.1%	10µM*	?
CC1=C(C(=O)Nc2cc(Cl)ccc2C)C(c2ccccc2F)n2ncnc2N1 (stereo not drawn)	nt	nt	i	-19.5%	-2.5%	18.4µM*
COc1cccc(-c2nc3c(c(SCc4ccccc4Cl)n2)Cc2c(CO)cnc(C)c2O3)c1	nt	nt	i	-1.3%	3.2%	i
COc1ccccc1NC(=O)/C(C#N)=C/C=C/c1ccco1	1.78µM*	1.41µM*	1.46µM*	-4.3%	1.8%	?
CCOC(=O)C1=C(C)Nc2ccc(C)cc2S1	-7.0%	-3.4%	i	-14.0%	1.2%	i
COc1cc(C(=O)Nc2ccc3oc(-c4ccccc4)nc3c2)cc(OC)c1OC	nt	nt	i	-68.6%	?	8.2µM*
Cn1c(SCC(=O)N2CCN(c3ccccc3)CC2)nnc1-c1ccncc1	0.3%	-0.9%[9.24 µM]	i	-5.1%	-1.2%	i
O=C(CCc1ccccc1)NC(=S)Nc1ccc(S(=O)(=O)N2CCOCC2)cc1	-10.2%	-27.0%	?	-30.4%	-29.1%	4.61µM*
CCSc1nc(N)c(C#N)c(-c2ccccc2Cl)c1C#N	-22.9%	?	i	-6.5%	2.3%	20.6µM*
CCCCOc1ccc(S(=O)(=O)NCc2csc(-c3ccc(OC)cc3)n2)cc1	nt	nt	nt	-6.9%	nt	nt
COc1ccccc1Cc1c(-c2ccc(OC)c(OC)c2)nc2ccc(Br)cn12	?	18.4µM*	?	-2.5%	?	i
COc1cccc(C2CC(=O)Nc3cc4c(cc32)OCCO4)c1OC (stereo not drawn)	nt	nt	nt	5.8%	6.4%	nt
O=C(COC(=O)C1Cc2ccccc2CN1C(=O)c1ccccc1Cl)Nc1ccc(N2CCOCC2)cc1 (stereo not drawn)	-2.4%	-2.1%	i	-0.3%	?	14.6µM*
O=C(NCC1CCCO1)C(c1cccs1)N(Cc1ccccc1)C(=O)c1ccc(-c2ccccc2)[nH]1 (stereo not drawn)	-21.0%	-15.0%	i	-9.9%	?	3.66µM*
O=S1(=O)Nc2c(ccc3cccnc23)-c2ccccc21	0.562µM*	0.316µM*	18.4µM*	-48.1%	1.26µM*	?
C[C@@H]1O[C@H](C2CCCC2)Cc2[nH]c(=S)[nH]c(=O)c21	-1.0%	0.0%	16.4µM*	nt	nt	?
SMILES	HT1080-NT tox	HT1080 IDH1KD tx	KB-3-1 cytotox	HepG2 tox	TGFb inhibitor	KB-V1 MDR tox
CNC1=C(N(C(C)=O)c2ccc(Br)cc2)C(=O)c2ccccc2C1=O	1.84µM*	1.84µM*	?	2.82µM*	3.55µM*	?
Cc1cc(C)cc(N2C(=O)CC(Sc3nnnn3-c3ccccc3)C2=O)c1 (stereo not drawn)	7.08µM*	2.51µM*	i	-95.1%	-9.6%	i
CCn1nnc(NC(=O)COc2cc(C)ccc2C(C)C)n1	8.2%	-6.7%	i	5.8%	20.2%	14.6µM*
CCSc1cc(C)nc2c(-c3ccccc3)cnn12	-1.1%	-20.8%	?	-20.3%	?	?
O=C(c1ccc(S(=O)(=O)N2CCCCCC2)cc1)N1CCN(Cc2ccccc2)CC1	-0.6%	6.7%	i	-23.7%	-14.1%	?
COc1ccccc1-c1nnc(Sc2nc([N+](=O)[O-])nn2C)o1	12.6µM*	3.98µM*	?	2.0%	-3.7%	?
Cc1ccc(Oc2coc3cc(OC(=O)c4cccs4)ccc3c2=O)cc1	2.1%	-3.6%	i	-12.8%	13.9%	i
Cc1ccc(SCC(c2ccccc2)N2CCN(C)CCC2=O)cc1 (stereo not drawn)	nt	nt	nt	-6.1%	-6.1%	nt
